Source: the supplement of paper PMC11482750
± gives the standard deviation of the averaged measurements.

These targets were tested with CCC1CCC(=O)O1 [γ-hexalactone] (assay: control-subtracted net OSN firing rate; higher = stronger neuronal activation). Conditions: odorant dilution (vol/vol): 1/100.
Protocol: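 Single sensillum recordings from olfactory sensory neurons. The neurons sit in the maxillary palp or antennal sensilla of D. melanogaster (wild type, mutants, or at1 empty-neuron lines expressing Or42a homologs or the A181D S307P mutant) and of four Scaptomyza species. Each odorant was given as a 1 s pulse from 20 µl loaded on filter paper at 1:100 vol/vol, diluted in mineral oil (γ-hexalactone in DMSO). Spikes were counted in a 0.5 s window starting 0.2 s after onset, background was subtracted, the count was doubled, and the mean solvent-control response was subtracted.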

Target | control-subtracted net OSN firing rate [spikes/s]
Canton-S ab10b | -0.2 ± 5.2
Canton-S ai3c | 0.5 ± 4.4
Or67dGal4, UAS-Sfla A181D S307P/+ at1 | 16.8 ± 14
Canton-S ab7b | -2 ± 3.3
Canton-S at4a | -3 ± 3.5
Canton-S pb1a | 167 ± 28
Or67dGal4, UAS-Sfla Or42a3 at1 | 38.3 ± 15
Canton-S ai2a | -2 ± 5.3
Canton-S ab8a | 3.2 ± 11
Or67dGal4, UAS-Sfla Or42a2 at1 | -3.14 ± 2.5
Canton-S at4c | -6 ± 5.2
Or67dGal4, UAS-Spal Or42a at1 | 95.8 ± 46
Canton-S ab6b | 4.22 ± 12
Canton-S ab6a | 3.33 ± 7
Or67dGal4, UAS-Dmel Or42a at1 | 79 ± 40
Canton-S ab1a | 0.25 ± 12
Canton-S ab1d | 1.5 ± 5.5
Canton-S ab2b | 6.86 ± 9.2
Canton-S ab3b | -0.909 ± 7.1
Canton-S pb3a | -1.14 ± 8.2

Target | control-subtracted net OSN firing rate [spikes/s]
Canton-S pb2b | -2.5 ± 3.8
Canton-S ab5b | 1.6 ± 5.2
Canton-S ab3a | 1.82 ± 8.3
Or67dGal4; UAS-SflaOr42a4 at1 | 50.9 ± 14
Canton-S ab7a | -7.5 ± 11
Canton-S ai3b | -2.5 ± 6.8
Canton-S ab2a | -6.29 ± 11
Canton-S ab4b | -4 ± 5.3
Or67dGal4, UAS-Sfla Or42a4 at1 | 6 ± 9.1
Canton-S ab9b | -2.67 ± 12
Canton-S ab4a | 2 ± 2
Canton-S ab10a | -0.4 ± 7.9
Or67dGal4; UAS-SflaOr42a3 at1 | 48.8 ± 19
Canton-S ab8b | 10 ± 5.8
Canton-S pb2a | -7.5 ± 12
Or67dGal4, UAS-Sfla Or42a3/+ at1 | 34 ± 6.2
Canton-S ab1b | 2.5 ± 8.5
Canton-S ai3a | -1.5 ± 3.4
Canton-S ab9a | 2.67 ± 7.6
Or67dGal4; UAS-A181D S301P at1 | 42.6 ± 20
